Screening results deposited in PubChem BioAssay by NMMLSC.
An excerpt weighted towards active compounds, which were near 0.93% of everything screened.
MEP2-GFP yeast = alters MEP2-GFP fluorescence in TOR pathway yeast screen | S. cerevisiae MEP2-GFP strain, flow cytometry GFP, 3 h; 100% = DMSO control level | GFP response vs DMSO, % at 10 µM | actives 0.51% (n = 330,000) | AID 2016;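 active = GFP response versus DMSO above a set limit, roughly screen mean plus 3 SD, cut at about 180% in these data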;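 note: median GFP fluorescence of the barcode-gated MEP2-GFP cells per well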
RPL19A-GFP yeast = modulators of TOR pathway RPL19A-GFP in S. cerevisiae | S. cerevisiae RPL19A-GFP strain, flow cytometry, 3 h; stronger effect = lower value | percent response vs DMSO, % at 10 µM | actives 0.3% (n = 330,000) | AID 2025;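 active = percent response vs DMSO below 50%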;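 note: median channel GFP fluorescence of the barcoded RPL19A-GFP strain; ratio of sample median GFP to plate DMSO average so 100% = DMSO; lower means less RPL19A-GFP as with rapamycin TOR inhibition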
AGP1-GFP MLPCN = modulators of TOR pathway AGP1-GFP in S. cerevisiae; S. cerevisiae AGP1-GFP multiplex flow cytometry, 3 h; GFP as percent of DMSO wells; GFP response vs DMSO, % at 10 µM; actives 0.02% (n = 320,000); AID 2066;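 active = GFP response relative to DMSO above a set limit, near screen average plus 3 SD, cut at about 150% in these data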;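 note: median GFP channel fluorescence of the gated AGP1 strain per well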
LAP4 TOR yeast = modulators of TOR pathway LAP4-GFP in S. cerevisiae. GFP response vs DMSO, % at 10 µM. actives 0.34% (n = 320,000). S. cerevisiae LAP4-GFP multiplex, flow cytometry GFP, 3 h; median GFP as percent of DMSO wells;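 active = GFP response vs DMSO above a set limit, about the screen mean plus 3 SD, cut at about 150% in these data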
CIT2 TOR yeast = yeast TOR pathway CIT2-GFP modulation; S. cerevisiae CIT2-GFP strain, flow cytometry, 3 h; 100 means same as DMSO wells; GFP response vs DMSO, % at 10 µM; actives 0.065% (n = 320,000); AID 2029;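 active = GFP response relative to DMSO above a set limit, near the screen mean plus 3 SD, cut at about 150% in these data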;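 note: ratio of well median GFP fluorescence to mean of DMSO wells on the plate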
LAP4 cherry2 = second confirmation of modulators of TOR reporter LAP4-GFP in yeast. actives 20% (n = 590). shares compounds with LAP4 TOR yeast. GFP response vs DMSO, % at 10 µM. S. cerevisiae LAP4-GFP strain, flow cytometry GFP, 3 h. AID 2621;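 active = GFP signal as percent of the solvent control above about 150%, meaning raised reporter expression, limit read from the data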;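 note: ratio of well median GFP fluorescence to plate DMSO mean so 100% = DMSO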
MEP2 cherry2 = yeast MEP2-GFP modulation, second cherry pick | shares compounds with LAP4 TOR yeast | S. cerevisiae MEP2-GFP strain, flow cytometry GFP, 3 h | GFP response vs DMSO, % at 10 µM | actives 10% (n = 590) | AID 2622;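 active = GFP signal above 150% of the solvent control wells, that is a rise of more than half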;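 note: median channel GFP fluorescence of all gated yeast cells per well; ratio of median GFP to plate DMSO average so 100% = DMSO level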
RPL19A-GFP pick2 = yeast RPL19A-GFP TOR reporter modulation, second cherry pick | shares compounds with LAP4 TOR yeast | S. cerevisiae RPL19A-GFP strain, flow cytometry GFP, 3 h; stronger effect = lower value; 100% means same as DMSO wells | GFP response vs DMSO, % at 10 µM | actives 3% (n = 590);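 active = under 65% GFP response relative to DMSO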;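 note: median GFP channel fluorescence per well over the all cells gate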
CIT2-GFP pick2 = second confirmation of modulators of TOR reporter CIT2-GFP in yeast. shares compounds with LAP4 TOR yeast. S. cerevisiae CIT2-GFP strain, flow cytometry GFP, 3 h; DMSO control wells read 100%. GFP response vs DMSO, % at 10 µM. actives 8% (n = 590). AID 2624;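 active = GFP response vs DMSO above about 150%, limit read from the data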;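 note: median green fluorescence per well over all gated yeast cells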
AGP1-GFP pick2 = reconfirmed modulator of AGP1-GFP TOR reporter in yeast; 590 tested, under 10 active; shares compounds with LAP4 TOR yeast; percent response vs DMSO, % at 10 µM; S. cerevisiae AGP1-GFP strain, flow cytometry GFP, 3 h;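 active = over 150 percent of DMSO response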;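 note: median GFP channel fluorescence over all cells without mother daughter split; sample median GFP divided by mean DMSO control so 100% equals DMSO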
s288c autofluor = yeast s288c autofluorescence artifact, counter-screen. S. cerevisiae s288c, 520 nm autofluorescence, flow cytometry, 3 h; stronger effect = higher value; zero means same as solvent-only cells. AID 2757. 610 tested, under 10 active. shares compounds with LAP4 TOR yeast. fluorescence change (kMESF span) at 33 µM;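 active = fluorescence span over the dose series, or activity score, above about 33, limit read from the data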
s288c autofl DR = TOR screen hit shows autofluorescence in yeast s288c; shares compounds with LAP4 TOR yeast; S. cerevisiae s288c parental, compound autofluorescence, flow cytometry, 3 h; fluorescence change (span) at 33 µM; 110 tested, under 10 active; AID 488829;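 active = fluorescence change span, or the activity score built from it, above 25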
TORC1 bypass = compounds blocking wildtype yeast growth but not TORC1 bypass cells; shares compounds with LAP4 TOR yeast; S. cerevisiae BY4741 spot growth rating, 48-72 h; stronger effect = lower value; growth rating (0-3) at 30 µM; 120 tested, under 10 active; AID 504456;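 active = growth rating at most 1 for wild type yeast while the TORC1 bypass strain still grows fully, rated 3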
An asterisk follows results filed as active; ? = inconclusive; . = no result shown; [ ] = another dose, or the depositor's remark.

SMILES	MEP2-GFP yeast	RPL19A-GFP yeast	AGP1-GFP MLPCN	LAP4 TOR yeast	CIT2 TOR yeast	others
COc1cccc(CN(C)C(=O)C23CC4CC(CC(C4)C2)C3)c1	91.2	96.7	96.0	107.7	94.6
O=C(Oc1oc(-c2ccco2)nc1C=Nc1ccccc1)c1ccoc1	86.8	90.8	72.5	216.8*	86.6	s288c autofluor=-9.58
CC1=C(C)/C(=N\OS(=O)(=O)c2ccccc2)C=CC1=O	88.6	82.5	74.5	254.8*	91.5	s288c autofluor=0.31
COc1ccc(/C=C2\SC(=S)N(CCC(=O)NC3CCCC3)C2=O)cc1OC	101.9	101.5	103.4	96.1	107.2
O=C1c2cccc3c([N+](=O)[O-])ccc(c23)C(=O)N1c1ccccn1	301.2*	115.3	82.8	193.0*	191.4*	LAP4 cherry2=193.3*;MEP2 cherry2=324.5*;RPL19A-GFP pick2=121.7;CIT2-GFP pick2=195.6*;AGP1-GFP pick2=114.2;s288c autofluor=13.1
COc1ccc(-c2cc(C(=O)Nc3ccccc3)on2)cc1	86.8	92.2	89.8	98.7	89.2
CCOC(=O)N1CCN(C(=O)CN(c2ccc(Oc3ccccc3)cc2)S(C)(=O)=O)CC1	95.4	94.7	91.3	94.3	95.6
O=C(OCC(=O)N1c2ccccc2Sc2ccccc21)c1ccc[n+]([O-])c1	109.6	105.1	87.4	107.8	87.9
Cc1cc(OC(C)C(=O)NCc2ccncc2)c2c(C)c(C)c(=O)oc2c1 (stereo not given)	101.8	98.7	99.7	92.4	99.5
Cc1ccc(OCC(=O)NCCCNC(=O)c2ccccn2)cc1	110.8	106.6	95.4	102.1	103.2
O=C(Nc1cc(S(=O)(=O)N2CCOCC2)ccc1N1CCOCC1)c1cccs1	95.8	95.0	98.3	90.1	94.7
COCCCOc1ccnc(CS(=O)c2nc3ccccc3[nH]2)c1C (stereo not given)	94.9	101.0	78.2	117.0	73.3
C=CCc1cc(Cl)ccc1OCCCn1ccnc1	106.0	105.4	103.4	92.0	108.3
O=C(Oc1oc(-c2ccco2)nc1C=Nc1ccccc1)c1ccco1	90.3	98.1	79.0	203.1*	71.1	s288c autofluor=0.3
O=C(NCc1ccc2c(c1)OCO2)c1nc(S(=O)(=O)Cc2ccccc2)ncc1Cl	102.0	92.3	117.8	174.7*	107.9	s288c autofluor=-0.21
Nc1nc(NC2CCCCC2)nc(Nc2cccc(F)c2)c1[N+](=O)[O-]	.	.	.	.	.	s288c autofl DR=0.11;TORC1 bypass=3
CN(C)C(CNc1ncccn1)c1ccccc1 (stereo not given)	?	?	?	?	82.5
COc1ccc(CNC(=O)CCC(=O)Nc2nnc(C(F)(F)F)s2)cc1	103.1	95.1	119.3	104.1	160.7*[may fluoresce green]
CN1C(=O)C(c2ccccc2[N+](=O)[O-])C(=O)c2ccccc21 (stereo not given)	99.6	102.7	95.1	95.5	101.3
O=C1CN(S(=O)(=O)c2cccc(Cl)c2Cl)c2ccccc2N1	102.0	101.5	102.9	105.9	103.7
CCCCS(=O)(=O)/C=C\C1C2C=CC(C2)C1S(=O)(=O)CCCC (stereo not given)	108.0	105.7	.	114.6	113.7
Cc1cc(Nc2cccc(F)c2)nc(NCc2ccccc2)n1	99.8	108.5	91.7	82.6	90.0
COc1ccc([N+](=O)[O-])c(S(=O)(=O)c2ccc(Cl)cc2)n1	107.8	100.3	108.3	101.8	99.5	s288c autofluor=0.72;s288c autofl DR=0.63;TORC1 bypass=3
CCN1CCN(C(=O)C2=CC(c3ccc(OC)cc3)=NS(=O)(=O)N2C)CC1	127.4	83.4	108.5	167.4*	91.5	LAP4 cherry2=101.2;MEP2 cherry2=103.1;RPL19A-GFP pick2=98.5;CIT2-GFP pick2=101.5;AGP1-GFP pick2=100.7
O=C(CNC(=O)c1ccncc1)Nc1ccc(F)c(F)c1	101.3	110.1	121.2	97.6	100.1
SMILES	MEP2-GFP yeast	RPL19A-GFP yeast	AGP1-GFP MLPCN	LAP4 TOR yeast	CIT2 TOR yeast	others
COc1ccc(/C(N)=N/OC(=O)CC2CCCCC2)cc1	93.5	94.1	80.6	97.1	95.1
CCCn1nc(C(=O)NNC(=O)CCCOc2ccc(C)cc2)c2ccccc2c1=O	106.1	102.6	106.3	108.9	104.4
COCCNc1nc(N)c([N+](=O)[O-])c(Nc2cccc(F)c2)n1	.	.	.	.	.	s288c autofl DR=0;TORC1 bypass=3
COc1cccc(Nc2nc(N)c([N+](=O)[O-])c(Nc3cccc(F)c3)n2)c1	.	.	.	.	.	s288c autofl DR=0.16;TORC1 bypass=3
COCCNc1nc(C)cc(-c2cc(C(=O)Nc3ccccc3)on2)n1	90.0	97.5	89.1	102.6	92.6	LAP4 cherry2=101.9;MEP2 cherry2=103.2;RPL19A-GFP pick2=100.2;CIT2-GFP pick2=107.4;AGP1-GFP pick2=97.7
COc1ccccc1C(=O)Nc1ccc(Br)c2cccnc12	102.9	103.3	100.1	86.6	106.2
CCC(=O)NC(c1ccccc1OC)c1ccc2cccnc2c1O (stereo not given)	101.9	100.1	115.9	95.0	98.5
Cc1ccc(C(=O)Oc2oc(-c3ccco3)nc2C=Nc2ccc(Cl)cc2)cc1	96.1	99.6	74.6	223.1*	92.5	s288c autofluor=0.2
Cc1nn2c(-c3ccncc3)nnc2c2ccccc12	105.6	59.7	57.9	101.3	65.1	LAP4 cherry2=90.4;MEP2 cherry2=94.8;RPL19A-GFP pick2=64.5*;CIT2-GFP pick2=97.2;AGP1-GFP pick2=67.8;s288c autofluor=0.3;s288c autofl DR=0.36;TORC1 bypass=3
COC(=O)[C@H](Cc1ccc(O)cc1)NC(=O)Cn1cnc2c(OCc3ccccc3)ncnc21	105.8	103.8	105.4	96.5	107.9
Cc1cc(-c2cc(C(=O)NCc3ccccc3)on2)nc(NC2CCCC2)n1	92.6	91.9	91.8	102.7	80.9	LAP4 cherry2=101.0;MEP2 cherry2=106.5;RPL19A-GFP pick2=99.4;CIT2-GFP pick2=104.0;AGP1-GFP pick2=96.4
COc1ccc(OC)c2sc(N3CCN(C(=O)c4ccc([N+](=O)[O-])s4)CC3)nc12	106.2	95.1	85.5	160.3*	87.7	LAP4 cherry2=136.3;MEP2 cherry2=143.2;RPL19A-GFP pick2=97.2;CIT2-GFP pick2=147.4;AGP1-GFP pick2=99.5
